Reference: the supplement of paper PMC13380429

Tested on: Vero E6 infected with SARS-CoV-2
Assay: inhibition of SARS-CoV-2 cytopathic effect; higher = more antiviral protection, active = above 15
Details: 48 h

Measured: inhibition of SARS-CoV-2 cytopathic effect

COc1ccc(O)cc1 [mequinol]
inactive: 1 nM 2.15% | 8.33 nM -1.51% | 100 nM 2.67% | 833.33 nM 1.18% | 10000 nM 2.53%

CSCC1CN(/N=C/c2ccc([N+](=O)[O-])o2)C(=O)O1 (stereo not given) [inimur]
inactive: 1 nM -1.14% | 8.33 nM -0.35% | 100 nM 2.9% | 833.33 nM 1.93% | 10000 nM 0.52%

COc1ccc(CC2NCCc3c2[nH]c2ccc(C)cc32)c(Cl)c1OC (stereo not given)
inactive: 1 nM 0.04% | 8.33 nM 1.87% | 100 nM 6.67% | 833.33 nM -1.77% | 10000 nM -7.05%

CC(=O)OC[C@H]1O[C@@H](n2ccc(=O)[nH]c2=O)[C@H](OC(C)=O)[C@@H]1OC(C)=O [uridine-triacetate]
inactive: 1 nM -1.68% | 8.33 nM 0.37% | 100 nM 0.84% | 833.33 nM -3.59% | 10000 nM -0.59%

O=Nc1ccc(O)c2ncccc12
active: 10000 nM 19.6%
inactive: 1 nM 3.04% | 8.33 nM -4.1% | 100 nM 1.42% | 833.33 nM 13.5%

CCN(CC)C(=O)N1CCN(C)CC1 [diethylcarbamazine]
inactive: 1 nM -4.87% | 8.33 nM -4.75% | 100 nM -2.46% | 833.33 nM 0.55% | 10000 nM -2.31%

CC1=C(C(=O)O)N2C(=O)[C@@H](NC(=O)[C@H](N)c3ccc(O)cc3)[C@H]2SC1 [cefadroxil]
inactive: 1 nM 1.06% | 8.33 nM 1.53% | 100 nM 1.01% | 833.33 nM -2.49% | 10000 nM -1.18%

COc1ccc2[nH]cc(C3=CCNCC3)c2c1
inactive: 1 nM 1.62% | 8.33 nM -0.77% | 100 nM 0.86% | 833.33 nM -2.22% | 10000 nM -3.05%

COc1cc2c(N3CCN(C(=O)Nc4ccc(OC(C)C)cc4)CC3)ncnc2cc1OCCCN1CCCCC1 [tandutinib]
inactive: 1 nM -3.74% | 8.33 nM -4.22% | 100 nM -2.54% | 833.33 nM 0.88% | 10000 nM 0.92%

C[N+](C)(C)CC#CCN1CCCC1=O [oxotremorine-M]
inactive: 1 nM -3.6% | 8.33 nM -0.15% | 100 nM 2.23% | 833.33 nM -2.21% | 10000 nM 0.38%

OC[C@H]1NC[C@@H](O)[C@@H](O)[C@@H]1O [1-deoxymannojirimycin]
inactive: 1 nM -5.76% | 8.33 nM 0.14% | 100 nM -0.54% | 833.33 nM 1.33% | 10000 nM -0.79%

COc1ccc(NS(=O)(=O)c2ccc(/N=N/c3ccc(O)c(C(=O)O)c3)cc2)nn1 [salazodine]
inactive: 1 nM 0.92% | 8.33 nM 3.48% | 100 nM 1.53% | 833.33 nM -1.71% | 10000 nM -1.01%

CCCCCCCCCCC(O)C1C=CC2C(=O)N(c3ccccc3)C(=O)C2N1Nc1ccc([N+](=O)[O-])cc1 (stereo not given)
inactive: 1 nM 0.91% | 8.33 nM 0.89% | 100 nM 1.56% | 833.33 nM 4.49% | 10000 nM 8.83%

O=[N+]([O-])O[C@H]1CO[C@H]2[C@@H]1OC[C@H]2O[N+](=O)[O-] [isosorbide-dinitrate]
inactive: 1 nM -1.2% | 8.33 nM 2.2% | 100 nM 2.2% | 833.33 nM 1.87% | 10000 nM 3.34%

N#Cc1ccc(-c2ccc(S(=O)(=O)Nc3cccc(N)n3)cc2)cc1
inactive: 1 nM 0.14% | 8.33 nM 3.14% | 100 nM -0.56% | 833.33 nM 0.76% | 10000 nM 1.78%

O=C1NC(=O)c2cc(Nc3ccc(F)cc3)c(Nc3ccc(F)cc3)cc21
inactive: 1 nM 1.21% | 8.33 nM -0.56% | 100 nM -1.81% | 833.33 nM 0.4% | 10000 nM 10.3%

COc1ccnc(C[S+]([O-])c2nc3cc(OC(F)F)ccc3[nH]2)c1OC (stereo not given) [pantoprazole]
inactive: 1 nM -1.17% | 8.33 nM -2.35% | 100 nM -4.09% | 833.33 nM 0.78% | 10000 nM 0.79%

Cc1cc(C)c(Nc2ccnc(Nc3ccc(C#N)cc3)n2)c(C)c1 [dapivirine]
inactive: 1 nM -0.02% | 8.33 nM -0.53% | 100 nM 0.06% | 833.33 nM 2.16% | 10000 nM -8.23%

Nc1ccn([C@H]2CC[C@@H](CO)O2)c(=O)n1 [zalcitabine]
inactive: 1 nM -0.47% | 8.33 nM -1.89% | 100 nM -4.07% | 833.33 nM -2.84% | 10000 nM -0.03%

Cc1ncc(COP(=O)([O-])[O-])c(CN(CCN(CC(=O)O)Cc2c(COP(=O)([O-])O)cnc(C)c2O)CC(=O)O)c1O.[Mn].[Na+].[Na+].[Na+] [Mangafodipir (trisodium)]
inactive: 1 nM -2.31% | 8.33 nM -3.12% | 100 nM -2.65% | 833.33 nM -1.43% | 10000 nM -3.61%

N[C@@H]1CCCCN(c2c(F)cc3c(=O)c(C(=O)O)cn(C4CC4)c3c2Cl)C1 [besifloxacin]
inactive: 1 nM -2.51% | 8.33 nM 1.39% | 100 nM 2.41% | 833.33 nM 2.48% | 10000 nM 2.15%

COc1cc(C(C)=O)ccc1OCCCN1CCC(c2noc3cc(F)ccc23)CC1 [iloperidone]
inactive: 1 nM -1.11% | 8.33 nM -0.19% | 100 nM 0.99% | 833.33 nM -0.53% | 10000 nM -3.95%

O=C(O)CCC(=O)OC[C@@H](NC(=O)C(Cl)Cl)[C@H](O)c1ccc([N+](=O)[O-])cc1 [chloramphenicol-sodium-succinate]
inactive: 1 nM 3.1% | 8.33 nM -0.01% | 100 nM 2.32% | 833.33 nM 3.18% | 10000 nM 1.6%

CC(=O)NC1N=C(c2ccccc2)c2ccccc2NC1=O (stereo not given)
inactive: 1 nM 0.39% | 8.33 nM 1.87% | 100 nM -0.74% | 833.33 nM 0.99% | 10000 nM -0.69%

CN1CCc2c(c3ccccc3n2Cc2ccccc2)C1 [mebhydrolin]
inactive: 1 nM -0.15% | 8.33 nM 2.44% | 100 nM 1.76% | 833.33 nM -0.47% | 10000 nM -1.08%

N[C@@H](Cc1ccc(O)cc1)C(=O)O [plovamer-acetate]
inactive: 1 nM -8.12% | 8.33 nM -7.1% | 100 nM -9.88% | 833.33 nM -9.04% | 10000 nM -5.19%

CC(=O)O[C@H]1C[C@@H]2CC[C@@H]3[C@H](CC[C@@]4(C)[C@H]3C[C@H](N3CC[N+](C)(C)CC3)[C@@H]4OC(C)=O)[C@@]2(C)C[C@@H]1N1CC[N+](C)(C)CC1 [pipecuronium]
inactive: 1 nM -1.2% | 8.33 nM -0.41% | 100 nM -0.11% | 833.33 nM -1.81% | 10000 nM -1.58%

COc1ccc2[nH]c([S+]([O-])Cc3ncc(C)c(OC)c3C)nc2c1 (stereo not given) [omeprazole-magnesium]
inactive: 1 nM 3.38% | 8.33 nM 2.29% | 100 nM 3.04% | 833.33 nM 6.47% | 10000 nM 6.97%

CC1(C)[C@H](C(=O)O)N2C(=O)C[C@H]2S1(=O)=O [sulbactam]
inactive: 1 nM 2.32% | 8.33 nM 2.68% | 100 nM -2.37% | 833.33 nM -0.56% | 10000 nM -3.63%

CNCCN(C)Cc1c[nH]nc1-c1ccc(O[C@H]2C[C@H](OCCC3CCOCC3)C2)cc1
inactive: 1 nM 0.46% | 8.33 nM -0.78% | 100 nM 4.05% | 833.33 nM 1.11% | 10000 nM 1.7%

CC(C)[C@H](CO)Nc1nc(Nc2ccc(C(=O)O)c(Cl)c2)c2ncn(C(C)C)c2n1 [purvalanol-B]
inactive: 1 nM 11.3% | 8.33 nM 5.29% | 100 nM 0.04% | 833.33 nM 4.65% | 10000 nM -1.55%

O=C(Nc1ccccc1)c1ccccc1O [salicylanilide]
inactive: 1 nM -4.46% | 8.33 nM -2.22% | 100 nM -1.24% | 833.33 nM 1.14% | 10000 nM 0.54%

CNC[C@H](O)[C@@H](O)[C@H](O)[C@H](O)CO [meglumine]
inactive: 1 nM -10% | 8.33 nM -10.3% | 100 nM -6.44% | 833.33 nM -11.4% | 10000 nM -10.1%

CNC(=O)c1cc(Oc2ccc(NC(=O)Nc3cc(C(C)(C)C)nn3-c3ccc4ncccc4c3)c(F)c2)ccn1 [rebastinib]
inactive: 1 nM -1.46% | 8.33 nM 0.18% | 100 nM 1.77% | 833.33 nM 5.75% | 10000 nM 8.96%

C[C@@H]1O[C@@H](O[C@H]2[C@H](Oc3cc(O)c(C(=O)CCc4ccc(O)cc4)c(O)c3)O[C@H](CO)[C@@H](O)[C@@H]2O)[C@H](O)[C@H](O)[C@H]1O [naringin-dihydrochalcone]
inactive: 1 nM 0.83% | 8.33 nM 0.35% | 100 nM 0.27% | 833.33 nM 0.83% | 10000 nM 1.4%

NCCC(Oc1ccc(C(F)(F)F)cc1)c1ccccc1 (stereo not given) [norfluoxetine]
inactive: 1 nM 1.01% | 8.33 nM 2.75% | 100 nM 1.92% | 833.33 nM -0.09% | 10000 nM -5.55%

[O-][n+]1cccc(CO)c1 [mepiroxol]
inactive: 1 nM 0.82% | 8.33 nM -0.73% | 100 nM 2.65% | 833.33 nM -0.59% | 10000 nM 2.31%

Cc1ncc([N+](=O)[O-])n1CC(O)CN1CCOCC1 (stereo not given) [morinidazole]
inactive: 1 nM -0.31% | 8.33 nM -0.21% | 100 nM -0.51% | 833.33 nM -1.22% | 10000 nM -0.64%

COc1ccc(-n2nc(CCC(=O)N(C)O)cc2-c2ccc(Cl)cc2)cc1 [tepoxalin]
inactive: 1 nM 0.7% | 8.33 nM -1.58% | 100 nM 0.1% | 833.33 nM 1.81% | 10000 nM -0.4%
